Measured values taken from ChEMBL document CHEMBL4513216, “Probing the Open Global Health Chemical Diversity Library for Multistage-Active Starting Points for Next-Generation Antimalarials” (ACS Infect Dis, 2020).
About 8,600 (12%) of roughly 69,000 compounds showed an effect of 50% or more. For the sample, strong results were picked, then their nearest neighbours and some compounds at random.

These compounds were tested on Plasmodium berghei (assay: Screen against P. berghei liver stage (PbLuc), transformed with Luciferase, at 10uM). Settings: tested at 10 uM.
Assay type: functional, HepG2
With Cc1cnc2n1CCN(C)C21CCN(C(=O)CC(C)C)CC1 the INHIBITION was 0.547%. For O=C(c1ccc(F)cc1)N1CCN2C[C@H](OCc3cccnc3)C[C@H]2C1, the INHIBITION was 82.3%. Work on CCOc1ccc(C(F)(F)F)cc1NCc1cc(C)on1 yielded an INHIBITION of 64.7%. Compound O=C1[C@H]2CN(C3CCOC3)C[C@H]2CN1c1ccccc1 (stereo not given in full) has an INHIBITION of 10.5%. CC(C)NC(=O)c1cccc(Oc2ccc3nncn3n2)c1 gave an INHIBITION of 2.84%. In the case of CCN1CC(CN(C)Cc2nc(-c3ccc(F)cc3F)oc2C)CC1=O (stereo not given), the INHIBITION was 26.5%. Cc1cc(CNC2CCCN(c3cccnn3)C2)no1 (stereo not given) was tested, and the INHIBITION was 11.8%. COCCOCCC(=O)N1CCC(c2ccccc2C)C1 (stereo not given) was tested, and the INHIBITION was 55.2%. For CC(C)c1cc(NC(=O)CN2CCC(N3CCCCC3)CC2)on1, the INHIBITION was 74.1%. For O=C(CC1CC1)N1CCC2(CC1)CN(c1ncccn1)CCO2, the INHIBITION was 50%. Work on c1ccc2cc(OCCCN3CCn4c(nnc4C4CC4)C3)ccc2c1 yielded an INHIBITION of 35.9%. O=C(C1=CC2(CCN(CCO)CC2)c2ccccc21)N1CCCC1 gave an INHIBITION of 13.6%. Work on Cc1ccc(N2CC[C@H]3O[C@H](C(=O)NCc4ccco4)CC[C@H]32)nn1 yielded an INHIBITION of 31.1%. CC(C)CCn1[nH]c(CNc2ccccc2)nc1=O showed an INHIBITION of -7.9%. Work on O=C(NCc1nc(C2CC2)no1)N1CCOC(c2ccccc2F)C1 (stereo not given) yielded an INHIBITION of 35%. In the case of Cn1cc(C2CC(=O)NC23CCN(C(=O)Cc2ccccn2)CC3)cn1 (stereo not given), the INHIBITION was -7.29%. Work on Cc1nc(CCC(N)=O)cc(C2CCNCC2)n1 yielded an INHIBITION of -10.8%. CCn1nc(CC(C)C)cc1C(=O)NCC(F)(F)F gave an INHIBITION of 15.4%. Work on CC(=O)N[C@@H]1C[C@H](c2ccc(OCCO)cc2)OC2(CCOCC2)C1 yielded an INHIBITION of 18.3%. Oc1ccc(N(CCc2ccccc2)CCn2cncn2)cc1 showed an INHIBITION of 44%. CCNc1ncc(C(=O)NCC2OCCc3ccccc32)cn1 (stereo not given) showed an INHIBITION of 41.5%. COCCN1CCOCC12CCN(C(=O)Cc1cccs1)CC2 gave an INHIBITION of 24.9%. With O=C(N1CCOCC1)N1C2CCC(O)(CC2)C1CN1CCOCC1 (stereo not given) the INHIBITION was 44.2%. In the case of CNC(=O)C(C)(C)N1CCC[C@H]1C(=O)NCCN1CCCC1, the INHIBITION was -84.9%. O=C(NC[C@H]1C[C@@H]2CCN1C[C@@H]2CN1CCCCC1)Nc1ccsc1 gave an INHIBITION of 33.2%. Compound c1cncc(C[C@H]2[C@H](N3CCOCC3)CCN2Cc2nccs2)c1 has an INHIBITION of 8.85%. Work on CC(C)CN1CC(O)CN(C(=O)c2cccc(C(F)(F)F)c2)CC1=O (stereo not given) yielded an INHIBITION of 45.7%. With NC(=O)NCC(=O)N1C[C@@H]2CC[C@H]1CN(Cc1cscn1)C2 the INHIBITION was 7.3%. For COc1ccc2c(c1)OCC(Cc1ccnc(N)n1)C2 (stereo not given), the INHIBITION was 11%. COCCN1CCC2(CC1)CN(C(=O)c1ccco1)CCO2 showed an INHIBITION of 51.9%. Compound COC(=O)c1cc(CN2CCC(c3noc(C)n3)CC2)c(C)s1 has an INHIBITION of 7.24%. COCCn1cnnc1CN(C)c1nc(N)nc2c1CCCC2 was tested, and the INHIBITION was 23.3%. Work on Oc1nc(C2CC2)nc2c1nnn2C1CCN(Cc2ccoc2)CC1 yielded an INHIBITION of 12.25%. CC(C)=CCC1(C(=O)O)CCCN(c2ccnc(C)n2)C1 (stereo not given) gave an INHIBITION of 47.4%. O=S(=O)(Cc1ccc(F)cc1F)NCCOc1cccnc1 gave an INHIBITION of 46.1%. Work on COc1cc2c(cc1CNCc1ccnc(-n3cccn3)c1)OC(C)C2 (stereo not given) yielded an INHIBITION of 67.8%. COCCNc1nc(N2CCOCC2)nc2nccnc12 was tested, and the INHIBITION was -2.93%. Work on O=C(c1cccnc1)N1CCN(CC2CC2)c2ncccc2C1 yielded an INHIBITION of -18.4%. With Cc1cc(CNC(=O)NCc2ccccc2N2CCOCC2)no1 the INHIBITION was 52.4%. Work on Cc1c[nH]c(C2CCCN2C(=O)CCc2c(C)n[nH]c2C)n1 (stereo not given) yielded an INHIBITION of -0.13%. CCNc1ncc(C(=O)N[C@H](C(N)=O)c2ccccc2)cn1 was tested, and the INHIBITION was 17.1%. With Cc1nc(C)n(CC2CCCN2CCOc2cccc(F)c2)n1 (stereo not given) the INHIBITION was 37.9%. For COc1ccc(-n2nc(C(C)=O)c(C(C)=O)c2C)cc1Cl, the INHIBITION was -7.27%. With Fc1cccc(N2CCOC3(CCCN(c4cnccn4)C3)C2)c1 (stereo not given) the INHIBITION was 41%. With Cc1nc2c(NCC(C)N(C)c3ccccc3)ncnc2o1 (stereo not given) the INHIBITION was 67.7%. CN1CCO[C@@H]2CN(S(=O)(=O)c3ccc(F)cc3)CC[C@@H]2C1 gave an INHIBITION of 16.9%. Work on COC1CCN(CCNc2ncc(Br)cc2C)CC1 yielded an INHIBITION of 41.5%. O=C(NCCc1c[nH]cn1)c1ccc(S(=O)(=O)NC2CCCC2)cc1 gave an INHIBITION of 7.65%. COc1c(C2CCCN2Cc2nccn2C)c(C)nn1C (stereo not given) was tested, and the INHIBITION was 22.8%. CCn1cc(CN(C)S(=O)(=O)N2CCCC2c2ccco2)cn1 (stereo not given) showed an INHIBITION of 32%. OCCNc1cc(-c2ccncc2)ncn1 gave an INHIBITION of 47.1%. In the case of O=C(c1cn(CC(=O)N2CCCCCC2)c2ccccc12)C1CC1, the INHIBITION was 27.8%. With NCC(=O)N1CCCC1c1n[nH]cc1-c1ccccc1F (stereo not given) the INHIBITION was 10.9%. Compound Cc1cc(NC(=O)c2ccccc2Br)n(C)n1 has an INHIBITION of 53.2%. CCN1CCC(=O)N(C)Cc2cc(F)ccc21 gave an INHIBITION of 35.8%. CO[C@H]1CN(C(C)C)C[C@@H]1NC(=O)Nc1cccc(SC)c1 was tested, and the INHIBITION was 12.6%. In the case of Cn1cc(CN2CCOCC3(C2)CN(c2ccccc2)C(=O)CO3)cn1 (stereo not given), the INHIBITION was 17.1%. In the case of CC(NC(=O)C1CCN(C(=O)C2CC2)CC1)c1nncn1C(C)C (stereo not given), the INHIBITION was 44%. For Cc1cc(C(=O)NC(COCC(C)C)c2ccco2)no1 (stereo not given), the INHIBITION was 11.9%. CC(C)c1csc(C2CCCN(C(=O)c3ccc(=O)n(C)n3)C2)n1 (stereo not given) was tested, and the INHIBITION was -7.48%. For CCNc1cc2c(nn1)CCN(C(=O)c1ccoc1)C2, the INHIBITION was 39.2%. For CC1CN(C)CCN1C(=O)c1cnn(-c2ccc(Cl)cc2)c1 (stereo not given), the INHIBITION was 66.1%. CC(=O)N1CCO[C@@H]2CN(C(=O)c3ccc4ccccc4c3)CC[C@@H]2C1 showed an INHIBITION of -57.1%. O=c1[nH][nH]cc1-c1ccnc(NCCc2cccnc2)n1 gave an INHIBITION of 59%. CN(C)c1ccc(CNC(=O)NCCc2ccccn2)cn1 was tested, and the INHIBITION was -22.9%. CCN(c1ccc(C(=O)N2CCCC(C)C2)cc1)S(=O)(=O)CC (stereo not given) was tested, and the INHIBITION was 10.1%. In the case of CNc1ncc(CN(C)CCN2CCCCC2)cn1, the INHIBITION was -61.5%. Work on COc1cccc(-c2n[nH]c3c2CN(C(=O)c2cccc(=O)[nH]2)CC3)c1 yielded an INHIBITION of 53.8%. O=C(NC1CC1)C1(Cc2ccccc2-c2ccncc2)CCOCC1 showed an INHIBITION of 76.1%. Cc1noc(C)c1CCc1nc(C2CCOC2)no1 (stereo not given) gave an INHIBITION of -94.3%. Cc1nc(C2CCCN(C(=O)c3cc4c(s3)CCCC4)C2)no1 (stereo not given) was tested, and the INHIBITION was 11.2%. CCN1CCC(CC(=O)N2CCc3sc(C(=O)N(C)C)cc3C2)CC1 gave an INHIBITION of 64%. Compound O=C(NC1CCc2c(ccc(=O)n2CC2CC2)C1)c1cscn1 (stereo not given) has an INHIBITION of 41.2%. CO[C@@H]1CCN(C(=O)Cc2cccc(F)c2)[C@H]1Cc1cccnc1 gave an INHIBITION of 19.6%. With NC(=O)C1(c2cnccn2)CCCN1Cc1ccncc1 (stereo not given) the INHIBITION was 72.3%.
